The values below come from PubChem BioAssay (NCATS).

A number with no mark means an inactive call. For some of these results: Results with a measured potency or affinity are listed apart. Active and inactive are the calls of the source. The rule behind the calls is not given here.

For assay [1] the following is noted: Ebola virus entry assay, green fluorescence channel.
The conditions of assay [2]: Ebola virus entry assay, blue channel fluorescence.
For assay [3] the following is noted: Ebola virus entry assay, ratio channel.
The conditions of assay [4]: Ebola virus entry assay, reporter ratio channel; Channel type: primary.
For assay [5] the following is noted: Ebola virus entry assay, blue channel (ratio component).
Throughout, for efficacy: 0% is about no effect.

With `C#C[C@]1(O)C=C[C@H]2[C@@H]3CCC4=CC(=O)CC[C@@H]4[C@H]3CC[C@@]21CC`, the efficacy in assay [1] was 51.7%. For the same compound, the compound was classed as inactive in assay [2], in assay [3], in assay [4] and in assay [5].
Regarding `CC(=O)N(CC(=O)N(C)C)c1ccccc1`, the efficacy in assay [1] is 35.3%. Further, the result in assay [2], in assay [3], in assay [4] and in assay [5] was inactive.
In the case of `CC1=C(CC(=O)O)c2cc(F)ccc2/C1=C\c1ccc(S(C)(=O)=O)cc1`, the efficacy in assay [1] was 40.3%. Also, the compound was classed as inactive in assay [2], in assay [3] and in assay [5]. The AC50 in assay [4] is 39.8 µM (active).
As for `O=C(NCC1CN(c2ccc(N3CCOCC3=O)cc2)C(=O)O1)c1ccc(Cl)s1` (stereo not given), the efficacy in assay [1] was 23%. For the same compound, the compound was called inactive in assay [2], in assay [3], in assay [4] and in assay [5].
As to `O=C(CCCN1CCN(c2ccccn2)CC1)c1ccc(F)cc1`, the efficacy in assay [1] is 28.5%. Moreover, the call in assay [2], in assay [3], in assay [4] and in assay [5] was inactive.
With `CC(=O)[C@@]1(O)CC[C@H]2[C@@H]3C[C@H](C)C4=CC(=O)CC[C@]4(C)[C@H]3CC[C@@]21C`, the efficacy in assay [1] is 52.6%. In addition, the outcome in assay [2], in assay [3], in assay [4] and in assay [5] was inactive.
Consider `O=C(Cn1ccnc1[N+](=O)[O-])NCCO`, for which the efficacy in assay [1] is -27.8%. For the same compound, the result in assay [2], in assay [3], in assay [4] and in assay [5] was inactive.
Take `CC(C)(C)CC(=O)OCC(=O)[C@@]1(O)CC[C@H]2[C@@H]3CCC4=CC(=O)C=C[C@]4(C)[C@H]3[C@@H](O)C[C@@]21C`: in assay [1], the efficacy is 47.7%. Moreover, the call in assay [2], in assay [3] and in assay [5] was inactive. In assay [4], the AC50 was 28.2 µM (active).
Turning to `CCn1c(=O)c2c(nc(C=Cc3ccc(OC)c(OC)c3)n2C)n(CC)c1=O`, in assay [1], the efficacy is 44.2%. Besides, the call in assay [2], in assay [3], in assay [4] and in assay [5] was inactive.
Take `C#C[C@]1(O)CC[C@H]2[C@@H]3[C@H](C)CC4=C(CCC(=O)C4)[C@H]3CC[C@@]21C`: in assay [1], the efficacy is 42.7%. Besides, the result in assay [2] and in assay [5] was inactive. Moreover, the AC50 in assay [3] and in assay [4] was 15.8 µM (active) throughout.
With `COc1ccc(S(=O)(=O)N2c3ccc(Cl)cc3[C@@](O)(c3ccccc3Cl)[C@H]2C(=O)N2CCC[C@@H]2C(N)=O)cc1OC`, in assay [1], the efficacy is 45%. The AC50 in assay [2], in assay [3] and in assay [4] was 10 µM (active) throughout. For the same compound, the result in assay [5] was inactive.
As to `CN1Cc2c(N)cccc2C(c2ccccc2)C1` (stereo not given), in assay [1], the efficacy is 99.7%. In addition, the AC50 in assay [2] is 17.8 µM (active); in assay [3] it was 25.1 µM (active); in assay [4], 25.1 µM (active). Moreover, the result in assay [5] was inactive.
Consider `CCNC(=O)NCCCOc1cccc(CN2CCCCC2)c1`, for which, in assay [1], the efficacy is 42.2%. Also, the outcome in assay [2], in assay [3], in assay [4] and in assay [5] was inactive.
In the case of `O=C(Nc1ccc([N+](=O)[O-])cc1)Nc1ccc([N+](=O)[O-])cc1`, the efficacy in assay [1] was -37.1%. Also, the call in assay [2], in assay [3], in assay [4] and in assay [5] was inactive.
As to `CCC(=O)O[C@]1(C(=O)COC)[C@@H](C)C[C@H]2[C@@H]3CCC4=CC(=O)C=C[C@]4(C)C3(F)[C@@H](O)C[C@@]21C` (stereo not given in full), the efficacy in assay [1] was 67.5%. Moreover, the outcome in assay [2], in assay [4] and in assay [5] was inactive. Further, the AC50 in assay [3] is 7.94 µM (active).
With `CCOCCn1c(N2CCCN(C)CC2)nc2ccccc21`, the efficacy in assay [1] was 58.4%. In addition, the outcome in assay [2], in assay [3] and in assay [5] was inactive. The AC50 in assay [4] was 39.8 µM (active).
Consider `Oc1ccc(/C=C/c2cc(O)cc(O)c2)cc1`, for which, in assay [1], the efficacy was 48.9%. Also, the outcome in assay [2], in assay [3], in assay [4] and in assay [5] was inactive.
For the compound `NS(=O)(=O)c1ccc(N2CCCCS2(=O)=O)cc1`, in assay [1], the efficacy was -36.2%. The outcome in assay [2], in assay [3], in assay [4] and in assay [5] was inactive.
Consider `Cc1nc2ccccc2c(=O)n1-c1ccccc1Cl`, for which the efficacy in assay [1] is 30.7%. The compound was classed as inactive in assay [2] and in assay [5]. Moreover, the AC50 in assay [3] and in assay [4] was 20 µM (active) throughout.
Consider `NCCc1ccc(O)c(O)c1`, for which, in assay [1], the efficacy was 28.6%. Besides, the compound was called inactive in assay [2], in assay [3], in assay [4] and in assay [5].
In the case of `CCCCCC(=O)O[C@]1(C(C)=O)CC[C@H]2[C@@H]3CCC4=CC(=O)CC[C@]4(C)[C@H]3CC[C@@]21C`, in assay [1], the efficacy is 74.4%. Moreover, the call in assay [2], in assay [3], in assay [4] and in assay [5] was inactive.
Consider `CCCC(=O)O[C@]1(C(=O)CC)CC[C@H]2[C@@H]3CCC4=CC(=O)CC[C@]4(C)[C@H]3[C@@H](O)C[C@@]21C`, for which the efficacy in assay [1] was 46.1%. The outcome in assay [2], in assay [3], in assay [4] and in assay [5] was inactive.
With `CN1CCOC(c2ccccc2)c2ccccc2C1` (stereo not given), in assay [1], the efficacy was 45.6%. Moreover, the compound was classed as inactive in assay [2], in assay [3] and in assay [5]. In addition, the AC50 in assay [4] was 39.8 µM (active).
